Assay outcomes from PubChem BioAssay.
Compounds with a hit are over-represented: about 5.2% of the library has one in this group of screens.
VDR inhibitor – blocks the human vitamin D receptor | P11473 | VDR-SRC2-3 peptide fluorescence polarization, 2 h | Potency, µM, hits mostly inhibitors | actives 0.93% (n = 400,000) | AID 504847
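Inhibition of the VDR/SRC2-3 peptide interaction is quantified by fluorescence polarization. Compounds (23 nl, pintool) incubate with the reagents for 2 hours at ambient room temperature.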
TrxR1 substrate – rat thioredoxin reductase 1 substrate activity; O89049; purified TrxR1 substrate turnover, NADPH consumption readout; Potency, µM (doses to about 114 µM); actives 0.01% (n = 390,000); note: nearly all actives have a fitted effect of over 50% in size
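Rat TrxR1, dispensed at 90 nM, was prereduced with 400 uM NADPH (final) for 5 min at ~22 deg C, then incubated with compound 15 min before 400 uM selenite. A first-read NADPH fluorescence drop versus no-compound background flagged substrates.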
rTrxR1 inhibitor – rat TrxR1 inhibition. O89049. recombinant rTrxR1, NADPH fluorescence consumption, selenite substrate. Potency, µM (top dose mostly 114 µM), usual class: inhibitors. actives 1% (n = 390,000). AID 588453; note: nearly all actives have a fitted effect of over 65% in size
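Rat TrxR1 (90 nM in the dispensed reagent) was pre-reduced with 400 uM NADPH for 5 min at room temperature, then incubated with compound for 15 min. After 400 uM selenite was added, NADPH fluorescence (Ex 340/Em 450 nm) was followed for 8 min.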
IDH1 R132H inh – inhibitors of human mutant IDH1 R132H; AID 602179; actives 0.093% (n = 390,000); O75874; Potency, µM (top dose mostly 76.6 µM), usual class: inhibitors; IDH1-R132H enzyme, NADPH consumption, diaphorase/resazurin fluorescence; note: nearly all actives have a fitted effect of over 65% in size
Target sequence (O75874 whole entry R132H, stated change not applied): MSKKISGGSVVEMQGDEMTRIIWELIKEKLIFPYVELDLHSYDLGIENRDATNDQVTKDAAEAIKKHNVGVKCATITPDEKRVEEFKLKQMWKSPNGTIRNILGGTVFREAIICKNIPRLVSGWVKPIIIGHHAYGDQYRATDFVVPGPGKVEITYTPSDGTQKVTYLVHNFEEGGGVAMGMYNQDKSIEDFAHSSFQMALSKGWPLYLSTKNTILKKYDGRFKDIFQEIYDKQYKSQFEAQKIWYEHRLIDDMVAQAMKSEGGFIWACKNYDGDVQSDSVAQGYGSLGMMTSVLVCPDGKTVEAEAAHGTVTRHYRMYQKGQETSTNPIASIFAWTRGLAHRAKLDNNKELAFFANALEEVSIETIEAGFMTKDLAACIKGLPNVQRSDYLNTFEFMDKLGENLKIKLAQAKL
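IDH1-R132H (0.5 ug/mL) preincubated 30 min with compound, then NADPH (0.016 mM) and alpha-KG (2 mM) added; 80 min at RT, pH 7.5. Remaining NADPH coupled via diaphorase/resazurin to fluorescence (540/590 nm); concentration-response curves normalized to no-enzyme control.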
Sfp PPTase inh – inhibitors of Bacillus subtilis Sfp phosphopantetheinyl transferase. Biochemical Sfp PPTase activity, qHTS. Potency, µM, most hits filed as inhibitors. actives 3.5% (n = 310,000). AID 1490;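 note: the enzyme is Sfp with the accession as filed and its product quenches rhodamine fluorescence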
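Compounds were incubated with enzyme (final 15 nM) for 15 min at room temperature before substrate addition started the reaction. Fluorescence at 525 nm excitation, 598 nm emission was recorded immediately and after 30 minutes.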
PLK1 PBD inh – blocks phosphopeptide binding to human PLK1 polo-box domain | Potency, µM, actives largely listed as inhibitors | Plk1 PBD binding of FITC phosphopeptide, fluorescence polarization | actives 2.8% (n = 360,000) | AID 720504 | P53350; note: series mostly up to about 57 µM; nearly all actives have a fitted effect of over 65% in size
A number is an active result; - = inactive; ? = inconclusive; . = not tested or not shown; [ ] = another dose, or the depositor's remark. Calls come from the whole dose curve; as a rule, active = well fitted curve in the direction sought with a large enough effect; inconclusive = small, poorly fitted or top-dose-only effect, or another doubt; inactive = no such curve, though single readings can be large; an effect the other way counts as inactive or inconclusive.

SMILES | VDR inhibitor | TrxR1 substrate | rTrxR1 inhibitor | IDH1 R132H inh | Sfp PPTase inh | PLK1 PBD inh
CCCCOc1ccc(C2(C)NC(=O)NC2=O)cc1 (stereo not drawn) | 25.1µM | - | - | - | - | 7.52µM
CCOc1ccc(-c2cc(OC(=O)c3ccccc3)c3c(C)oc(C)c3c(=O)c2)cc1 | ? | - | ? | - | . | .
O=S1(=O)C2CC3C=CC2(CN1Cc1cccc(F)c1)O3 (stereo not drawn) | - | - | - | . | - | .
CCOc1cc(/C=N/NC(=O)c2nnn(-c3nonc3N)c2C)ccc1OCc1ccc(F)cc1 | - | - | - | - | - | -
COCCCN1C(=O)C2C(C(=O)Nc3cc(C)cc(C)c3)C3C=CC2(O3)C1C(=O)NC1CCCCC1 (stereo not drawn) | - | - | - | - | 39.8µM | -
COc1cccc(CNC(=O)Cn2cc3c(n2)-c2c(oc(C(=O)N4CCOCC4)c2C)CC3)c1 | - | - | - | - | . | .
COc1ccc(C(=O)c2ccc(OC)c(OC)c2)cc1OC | - | - | - | - | - | -
COc1ccccc1CNCc1cc(Br)ccc1OC | - | - | ? | - | 63µM | -
CCCOc1ccccc1C(=O)N(Cc1ccc(C)o1)C1CCS(=O)(=O)C1 (stereo not drawn) | - | - | ? | - | - | -
COc1cc(/C=N/Nc2nc(-c3ccc(S(=O)(=O)N(C)C)cc3)cs2)ccc1O | - | - | - | - | 79.4µM | -
Cc1cccc(C(=O)NC2CCN(C(=S)NCc3ccco3)CC2)c1 | - | - | - | - | - | -
O=C(O)C1CCCN1C(=O)C1CCN(S(=O)(=O)c2cccc(C(F)(F)F)c2)CC1 (stereo not drawn) | - | - | - | - | . | -
Cc1ccc(NC(=O)C2CCCN2S(=O)(=O)c2ccc3nc(-c4ccccc4)[nH]c3c2)cc1C (stereo not drawn) | - | - | - | - | . | .
Cc1cccc(C)c1NC(=S)NC(=O)CCc1ccccc1 | - | - | 3.55µM | - | - | -
N#Cc1c(NC(=S)NC(=O)c2ccccc2)sc2c1CCC2 | ? | - | ? | - | 22.4µM | ?
C[C@H]1C(=O)N(S(=O)(=O)c2ccccc2[N+](=O)[O-])[C@H]1c1ccc(-c2ccccc2)cc1 | - | - | ? | . | - | .
CCc1c(C)[nH]n(-c2ccc(Oc3ccccc3)c(S(=O)(=O)O)c2)c1=O | ? | - | - | - | - | 13µM
c1cncc(CNc2ncncc2-c2ccoc2)c1 | 50.1µM | . | . | . | 79.4µM | .
CC(=O)NCc1ccc(C(=O)CCl)cc1 | - | - | - | - | - | 4.23µM
Cc1ncc(CO)c(/C=N/Nc2ccc(C(F)(F)F)cn2)c1O | ? | - | - | - | - | 26.7µM
COc1ccc(/C(N)=N/OC(=O)c2ccco2)cc1OC | - | - | - | - | - | ?
COc1ccc(N2CC(C(=O)Nc3nnc(C4CCCCC4)s3)CC2=O)cc1 (stereo not drawn) | ? | - | - | - | - | 30µM
Cc1c(C(=O)NCc2ccc(F)cc2)oc2ccc(S(=O)(=O)N3CCOCC3)cc12 | - | - | - | - | - | -
COc1ccc(C2NN=C(c3ccc(C)cc3)S2)cc1OC (stereo not drawn) | - | - | - | - | ? | 24µM
Nc1nc(Cl)nc2c1ncn2C1OC(CO)C(O)C1F (stereo not drawn) | - | . | . | . | - | .
SMILES | VDR inhibitor | TrxR1 substrate | rTrxR1 inhibitor | IDH1 R132H inh | Sfp PPTase inh | PLK1 PBD inh
CC(=O)Nc1ccc(S(=O)(=O)NCCSCc2ccco2)cc1 | - | - | ? | - | 32µM | -
Cc1cc2c(nc1C)CCCN2C[C@H](C)O/N=C1/[C@H]2O[C@@H]2[C@@H](O)[C@H]2[C@H]1CCn1c(=O)n(-c3ccccc3)c(=O)n12 | . | . | . | . | - | .
Cc1cc(C)c(NC(=O)/C(=C/c2ccco2)c2ccccc2)c(C)c1 | - | - | ? | - | 35µM | -
Cn1cccc1Cc1nnc(SCC(=O)Nc2ccccc2)n1-c1ccc(F)cc1 | - | - | - | - | - | ?
O=C(Nc1ccc(F)cc1)Nc1nnc(SCC(=O)N2CCCCC2)s1 | - | - | - | - | . | .
Cc1cc(C)c2oc(-c3ccc(C)c(NC(=O)/C=C/c4ccco4)c3)nc2c1 | ? | -[11.4 µM] | 3.16µM | - | . | .
O=C(OCCN1CCOCC1)c1ccccc1 | - | - | - | - | - | 24µM
Cc1ccc(CS(=O)(=O)c2cn(CC(=O)N3CCOCC3)c3ccccc23)cc1 | - | - | - | - | 56µM | -
